# Measurements published in PubChem BioAssay (NCI).
# Compounds without any hit were thinned out: in the full panel of roughly 79,000, 15% have a hit. Values without a mark were called inactive. Calls of active or inactive are those of the source. No stated cut-off is given here; in the data, active means growth inhibition above about 70%; inactive means the rest.
# Key:
# [1] = NCI Yeast Anticancer Drug Screen. Data for the rad52 strain (AID 147);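 further: 0% = growth of vehicle-treated control cultures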; conditions: S. cerevisiae rad52 mutant growth inhibition, stronger effect = higher value
# Procedure, shortened: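 DNA repair-defective yeast; compound exposure; growth scored against vehicle controls.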
# [2] = NCI Yeast Anticancer Drug Screen. Data for the wt1 strain (AID 149);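 further: 0% = growth of vehicle-treated wt1 cultures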; conditions: S. cerevisiae wt1 strain (SPY 50644) growth inhibition, stronger effect = higher value
# Procedure, shortened: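 Measured: growth of wt1 yeast under compound versus vehicle treatment, reported as inhibition.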
# [3] = NCI Yeast Anticancer Drug Screen. Data for the rad50EPP+ strain (AID 151);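 further: 0% = growth of vehicle-treated control cultures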; conditions: S. cerevisiae rad50 mutant strain, stronger effect = higher value
# Procedure, shortened: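 rad50EPP+ yeast treated with test compounds. Readout: growth vs vehicle control.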
# [4] = NCI Yeast Anticancer Drug Screen. Data for the mgt1 strain (AID 153); conditions: S. cerevisiae mgt1 mutant growth inhibition, stronger effect = higher value
# Procedure, shortened: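 Growth inhibition relative to vehicle controls was scored for the mgt1 yeast strain after compound exposure.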
# [5] = NCI Yeast Anticancer Drug Screen. Data for the rad50 strain (AID 155);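 further: 0% = growth of vehicle-only cultures of the same strain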; conditions: S. cerevisiae rad50 strain growth inhibition, stronger effect = higher value
# Procedure, shortened: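 Growth of the mutant yeast was measured after compound exposure and referenced to vehicle-treated cultures.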
# [6] = NCI Yeast Anticancer Drug Screen. Data for the mec2-1 strain (AID 157); conditions: S. cerevisiae mec2-1 strain, stronger effect = higher value
# Procedure, shortened: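 Growth inhibition is read against vehicle-treated controls after compound exposure of the mec2-1 yeast strain, which is defective in DNA damage repair or cell cycle control.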
# [7] = NCI Yeast Anticancer Drug Screen. Data for the sgs1 mgt1 strain (AID 161);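 further: 0% = growth of cultures given vehicle only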; conditions: S. cerevisiae sgs1 mgt1 strain, stronger effect = higher value
# Procedure, shortened: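 Growth of a repair-deficient yeast mutant was monitored after compound treatment and expressed as inhibition relative to vehicle-treated cultures.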
# [8] = NCI Yeast Anticancer Drug Screen. Data for the CLN2oe strain (AID 163);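 further: 0% = growth of vehicle-only control cultures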; conditions: S. cerevisiae CLN2oe strain, stronger effect = higher value
# Procedure, shortened: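 Compound-treated yeast; growth vs vehicle ctrl = % inhibition. Genetically altered strain (cell-cycle control).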
# [9] = NCI Yeast Anticancer Drug Screen. Data for the cln2 rad14 strain (AID 165);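 further: 0% = growth equal to vehicle treated cultures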; conditions: S. cerevisiae cln2 rad14 strain, stronger effect = higher value
# Procedure, shortened: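 Growth inhibition, relative to vehicle-treated controls, is the read-out. The test organism is a yeast strain with defined genetic alterations, cln2 rad14.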
# [10] = NCI Yeast Anticancer Drug Screen. Data for the bub3 strain (AID 167); conditions: S. cerevisiae bub3 mutant strain, stronger effect = higher value
# Procedure, shortened: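 Whole-cell yeast assay. The mutant strain was incubated with compounds, and growth inhibition was determined by comparison with vehicle-treated cells.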
# [11] = NCI Yeast Anticancer Drug Screen. Data for the wt2 strain (AID 169);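 further: 0% = growth of vehicle-treated yeast cultures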; conditions: S. cerevisiae wt2 strain growth inhibition, stronger effect = higher value
# Procedure, shortened: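 Compound exposure of yeast; growth compared with vehicle controls; inhibition reported.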
# [12] = NCI Yeast Anticancer Drug Screen. Data for the mlh1 strain (AID 171);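 further: 0% = growth of vehicle-treated control cultures of the same strain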; conditions: S. cerevisiae mlh1 strain growth inhibition, stronger effect = higher value
# Procedure, shortened: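 Compounds are applied to a genetically altered yeast strain, and its growth is compared with that of vehicle-treated cultures to give percent inhibition.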
# [13] = NCI Yeast Anticancer Drug Screen. Data for the sgs1 strain (AID 173);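 further: 0% = growth of vehicle-only control cultures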; conditions: S. cerevisiae sgs1 mutant, stronger effect = higher value
# Procedure, shortened: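 Compounds applied to genetically altered yeast; growth compared with vehicle-treated cultures to give % inhibition.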
# [14] = NCI Yeast Anticancer Drug Screen. Data for the rad18 strain (AID 177); conditions: S. cerevisiae rad18 mutant growth inhibition, stronger effect = higher value
# Procedure, shortened: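 Compounds are applied to a repair-deficient yeast strain, and growth is compared with that of vehicle-treated cultures to give percent inhibition.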
# [15] = NCI Yeast Anticancer Drug Screen. Data for the mlh1 rad18 strain (AID 175); conditions: S. cerevisiae mlh1 rad18 strain growth inhibition, stronger effect = higher value
# Procedure, shortened: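 Cells of a genetically altered yeast strain, deficient in DNA damage repair, were treated with compound. Their growth was then compared with that of vehicle-treated cultures to give inhibition.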
# [16] = at 5.0 µM (retest, dose inferred, filed as 0.5)
# [17] = at 50.0 µM (retest, dose inferred, filed as 5.0)
smiles,measurement,setting,value
CCOP(=O)(OCC)/C(C#N)=C\c1cccc2ccccc12,growth inhibition,[1]; at 1.2 µM,-2%
same,growth inhibition,[1]; at 3.7 µM,-1%
same,growth inhibition,[1]; at 11.0 µM,12%
same,growth inhibition,[1]; at 33.0 µM,92% (active)
same,growth inhibition,[1]; at 100.0 µM,97% (active)
same,growth inhibition,[2]; at 1.2 µM,2%
same,growth inhibition,[2]; at 3.7 µM,8%
same,growth inhibition,[2]; at 11.0 µM,6%
same,growth inhibition,[2]; at 33.0 µM,87% (active)
same,growth inhibition,[2]; at 100.0 µM,98% (active)
same,growth inhibition,[3]; at 1.2 µM,8%
same,growth inhibition,[3]; at 3.7 µM,10%
same,growth inhibition,[3]; at 11.0 µM,3%
same,growth inhibition,[3]; at 33.0 µM,22%
same,growth inhibition,[3]; at 100.0 µM,41%
same,growth inhibition,[4]; at 1.2 µM,-6%
same,growth inhibition,[4]; at 3.7 µM,-10%
same,growth inhibition,[4]; at 11.0 µM,-21%
same,growth inhibition,[4]; at 33.0 µM,84% (active)
same,growth inhibition,[4]; at 100.0 µM,98% (active)
same,growth inhibition,[5]; at 1.2 µM,-4%
same,growth inhibition,[5]; at 3.7 µM,1%
same,growth inhibition,[5]; [16],14%
same,growth inhibition,[5]; at 11.0 µM,22%
same,growth inhibition,[5]; at 33.0 µM,92% (active)
same,growth inhibition,[5]; [17],90% (active)
same,growth inhibition,[5]; at 50.0 µM,85.7% (active)
same,growth inhibition,[5]; at 100.0 µM,98% (active)
same,growth inhibition,[6]; at 1.2 µM,4%
same,growth inhibition,[6]; at 3.7 µM,16%
same,growth inhibition,[6]; [16],-19%
same,growth inhibition,[6]; at 11.0 µM,15%
same,growth inhibition,[6]; at 33.0 µM,85% (active)
same,growth inhibition,[6]; [17],93% (active)
same,growth inhibition,[6]; at 50.0 µM,88.2% (active)
same,growth inhibition,[6]; at 100.0 µM,98% (active)
same,growth inhibition,[7]; [16],53%
same,growth inhibition,[7]; [17],90% (active)
same,growth inhibition,[7]; at 50.0 µM,89.2% (active)
same,growth inhibition,[8]; at 1.2 µM,13%
same,growth inhibition,[8]; at 3.7 µM,2%
same,growth inhibition,[8]; at 11.0 µM,-7%
same,growth inhibition,[8]; at 33.0 µM,59%
same,growth inhibition,[8]; at 100.0 µM,98% (active)
same,growth inhibition,[9]; [16],12%
same,growth inhibition,[9]; [17],93% (active)
same,growth inhibition,[9]; at 50.0 µM,88.8% (active)
same,growth inhibition,[10]; at 1.2 µM,-29%
same,growth inhibition,[10]; at 3.7 µM,-13%
same,growth inhibition,[10]; [16],-3%
same,growth inhibition,[10]; at 11.0 µM,-41%
same,growth inhibition,[10]; at 33.0 µM,83% (active)
same,growth inhibition,[10]; [17],95% (active)
same,growth inhibition,[10]; at 50.0 µM,89.2% (active)
same,growth inhibition,[10]; at 100.0 µM,97% (active)
same,growth inhibition,[11]; at 1.2 µM,-6%
same,growth inhibition,[11]; at 3.7 µM,-2%
same,growth inhibition,[11]; at 11.0 µM,2%
same,growth inhibition,[11]; at 33.0 µM,82% (active)
same,growth inhibition,[11]; at 100.0 µM,98% (active)
same,growth inhibition,[12]; at 1.2 µM,11%
same,growth inhibition,[12]; at 3.7 µM,10%
same,growth inhibition,[12]; at 11.0 µM,17%
same,growth inhibition,[12]; at 33.0 µM,89% (active)
same,growth inhibition,[12]; at 100.0 µM,98% (active)
same,growth inhibition,[13]; at 1.2 µM,22%
same,growth inhibition,[13]; at 3.7 µM,23%
same,growth inhibition,[13]; at 11.0 µM,43%
same,growth inhibition,[13]; at 33.0 µM,93% (active)
same,growth inhibition,[13]; at 100.0 µM,99% (active)
same,growth inhibition,[14]; at 1.2 µM,15%
same,growth inhibition,[14]; at 3.7 µM,21%
same,growth inhibition,[14]; at 11.0 µM,47%
same,growth inhibition,[14]; at 33.0 µM,95% (active)
same,growth inhibition,[14]; at 100.0 µM,98% (active)
OC(Cc1cccc2ccccc12)CN1CCC(c2ccccc2)CC1 (stereo not given),growth inhibition,[1]; at 1.2 µM,52%
same,growth inhibition,[1]; at 3.7 µM,66%
same,growth inhibition,[1]; at 11.0 µM,69%
same,growth inhibition,[1]; at 33.0 µM,91% (active)
same,growth inhibition,[1]; at 100.0 µM,97% (active)
same,growth inhibition,[2]; at 1.2 µM,12%
same,growth inhibition,[2]; at 3.7 µM,28%
same,growth inhibition,[2]; at 11.0 µM,34%
same,growth inhibition,[2]; at 33.0 µM,61%
same,growth inhibition,[2]; at 100.0 µM,75% (active)
same,growth inhibition,[3]; at 1.2 µM,24%
same,growth inhibition,[3]; at 3.7 µM,5%
same,growth inhibition,[3]; at 11.0 µM,23%
same,growth inhibition,[3]; at 33.0 µM,38%
same,growth inhibition,[3]; at 100.0 µM,60%
same,growth inhibition,[4]; at 1.2 µM,64%
same,growth inhibition,[4]; at 3.7 µM,72% (active)
same,growth inhibition,[4]; at 11.0 µM,81% (active)
same,growth inhibition,[4]; at 33.0 µM,96% (active)
same,growth inhibition,[4]; at 100.0 µM,99% (active)
same,growth inhibition,[5]; at 1.2 µM,6%
same,growth inhibition,[5]; at 3.7 µM,53%
same,growth inhibition,[5]; [16],55%
same,growth inhibition,[5]; at 11.0 µM,66%
same,growth inhibition,[5]; at 33.0 µM,86% (active)
same,growth inhibition,[5]; [17],68%
same,growth inhibition,[5]; at 50.0 µM,86.7% (active)
same,growth inhibition,[5]; at 100.0 µM,96% (active)
same,growth inhibition,[6]; at 1.2 µM,17%
same,growth inhibition,[6]; at 3.7 µM,26%
same,growth inhibition,[6]; [16],13%
same,growth inhibition,[6]; at 11.0 µM,50%
same,growth inhibition,[6]; at 33.0 µM,86% (active)
same,growth inhibition,[6]; [17],57%
same,growth inhibition,[6]; at 50.0 µM,45.7%
same,growth inhibition,[6]; at 100.0 µM,97% (active)
same,growth inhibition,[8]; at 1.2 µM,63%
same,growth inhibition,[8]; at 3.7 µM,74% (active)
same,growth inhibition,[8]; at 11.0 µM,86% (active)
same,growth inhibition,[8]; at 33.0 µM,94% (active)
same,growth inhibition,[8]; at 100.0 µM,97% (active)
same,growth inhibition,[9]; [16],58%
same,growth inhibition,[9]; [17],76% (active)
same,growth inhibition,[9]; at 50.0 µM,74.2% (active)
same,growth inhibition,[10]; at 1.2 µM,39%
same,growth inhibition,[10]; at 3.7 µM,41%
same,growth inhibition,[10]; [16],64%
same,growth inhibition,[10]; at 11.0 µM,54%
same,growth inhibition,[10]; at 33.0 µM,79% (active)
same,growth inhibition,[10]; [17],87% (active)
same,growth inhibition,[10]; at 50.0 µM,69.2%
same,growth inhibition,[10]; at 100.0 µM,97% (active)
same,growth inhibition,[11]; at 1.2 µM,50%
same,growth inhibition,[11]; at 3.7 µM,52%
same,growth inhibition,[11]; at 11.0 µM,72% (active)
same,growth inhibition,[11]; at 33.0 µM,84% (active)
same,growth inhibition,[11]; at 100.0 µM,97% (active)
same,growth inhibition,[12]; at 1.2 µM,31%
same,growth inhibition,[12]; at 3.7 µM,38%
same,growth inhibition,[12]; at 11.0 µM,48%
same,growth inhibition,[12]; at 33.0 µM,84% (active)
same,growth inhibition,[12]; at 100.0 µM,98% (active)
same,growth inhibition,[13]; at 1.2 µM,60%
same,growth inhibition,[13]; at 3.7 µM,59%
same,growth inhibition,[13]; at 11.0 µM,67%
same,growth inhibition,[13]; at 33.0 µM,83% (active)
same,growth inhibition,[13]; at 100.0 µM,97% (active)
same,growth inhibition,[15]; [16],74% (active)
same,growth inhibition,[15]; [17],89% (active)
same,growth inhibition,[15]; at 50.0 µM,69.8%
same,growth inhibition,[14]; at 1.2 µM,30%
same,growth inhibition,[14]; at 3.7 µM,38%
same,growth inhibition,[14]; at 11.0 µM,54%
same,growth inhibition,[14]; at 33.0 µM,65%
same,growth inhibition,[14]; at 100.0 µM,87% (active)
